{
  "source": "PubChem BioAssay (Tox21)",
  "note": "Values joined by “and” are separate entries in the source; they are usually repeats but may differ in a detail not shown here. Equal entries are not always repeated. Inconclusive results are not listed. A call without a number means that no potency is given here. The source holds several records for some structures; these can differ, active in one and inactive in another. Active and inactive are the calls of the source. The call rests on the fitted dose curve; in most records, active means well fitted cell-killing curve with a large enough effect in the repeat runs; inconclusive means weak or mixed curves; inactive means no such curve, though single readings can be large or run the other way. Potency means the concentration at half of the fitted maximal effect.",
  "data": [
    {"assay": "qHTS assay for identifying genotoxic compounds that show differential cytotoxicity against isogenic chicken DT40 cell lines with known DNA damage response pathways - Rad54/Ku70 mutant cell line (AID 743015); further: nearly all actives have a fitted effect of over 60% in size", "settings": "DT40 Rad54/Ku70 mutant viability, CellTiter-Glo, 40 h; series mostly up to 66.8 µM", "text": "National Center for Advancing Translational Sciences [NCATS]\nNIH Chemical Genomics Center [NCGC]\nU.S. Environmental Protection Agency [EPA]\nNational Institutes of Environmental Health Sciences [NIEHS]\nNational Toxicology Program [NTP]\nU.S. Food and Drug Administration [FDA]\nDNA repair pathways play a critical role in cellular homeostasis by repairing DNA damage induced by endogenous processes and xenobiotics. Isogenic chicken DT40 cell lines deficient in different DNA repair pathways can be used to identify genotoxic compounds and aid in characterizing the nature of the DNA damage induced. Two DNA repair-deficient cell lines with disrupted genes, Rad54/Ku70 or Rev3, were used to screen the Tox21 10K compound library. Possible genotoxicity was based on the presence of a significant increase in cytotoxicity in one or more of the DNA repair-deficient cell lines compared to that observed in the parental DNA repair-proficient cell line. CellTiter Glo viability assay (Promega, Madison, WI) was used to measure cell viability in these cells after compound treatment. This assay includes the data from the Rad54/Ku70 mutant cell line.\nTox21 Assay Protocol Summary:\n300 DT40 mutant cells in 5 uL/well were dispensed into white, solid-bottom 1536-well plates using a Multidrop Combi (ThermoFisher Scientific, Waltham, MA) dispenser. After the assay plates were incubated at 37 C/5% CO2 for approximately 0.5 hour, 23 nL of compounds dissolved in DMSO, positive controls or DMSO only was transferred into the assay plate by a pintool work station (Kalypsys, San Diego, CA). The assay plates were incubated at 37 C/5% CO2 for 40 hours. After 5 uL per well of CellTiter-Glo reagent was added into each well of the assay plates, the plates were incubated for 30 min at room temperature and the luminescence intensity of the plates was measured using a ViewLux (PerkinElmer, Shelton, CT) plate reader.", "values": [
      {"molecule": "Cc1noc(NS(=O)(=O)c2ccc(N)cc2)c1C", "Potency": "inactive"},
      {"molecule": "O=c1ccc2ccccc2o1", "Potency": "inactive"},
      {"molecule": "Cn1cc[nH]c1=S", "Potency": "inactive"},
      {"molecule": "COc1c2occc2cc2ccc(=O)oc12", "Potency": "inactive"},
      {"molecule": "CC1(C)[C@@H]2CC[C@@]1(C)C(=O)C2", "Potency": "2.98 µM (active) and inactive"},
      {"molecule": "CCCCC(CC)COC(=O)/C=C/c1ccc(OC)cc1", "note": "(stereo not given)", "Potency": "inactive"},
      {"molecule": "CCCC(CCC)C(=O)O", "Potency": "inactive"},
      {"molecule": "CCCN(CCC)S(=O)(=O)c1ccc(C(=O)O)cc1", "Potency": "inactive"},
      {"molecule": "CCCCOC(=O)CC(CC(=O)OCCCC)(OC(C)=O)C(=O)OCCCC", "Potency": "inactive and 54.5 µM (active)"},
      {"molecule": "CCCCC1C(=O)N(c2ccccc2)N(c2ccccc2)C1=O", "Potency": "inactive"},
      {"molecule": "O=C(O)c1cccnc1", "Potency": "inactive"},
      {"molecule": "O=C(O)c1cc(N=Nc2ccc(S(=O)(=O)Nc3ccccn3)cc2)ccc1O", "Potency": "inactive"},
      {"molecule": "O=S(=O)(O)NC1CCCCC1", "Potency": "inactive"},
      {"molecule": "O=C(O)c1[nH]n(-c2ccc(S(=O)(=O)O)cc2)c(=O)c1N=Nc1ccc(S(=O)(=O)O)cc1", "Potency": "inactive"},
      {"molecule": "c1ccc2[nH]ccc2c1", "Potency": "inactive"},
      {"molecule": "NNC(=O)c1ccncc1", "Potency": "inactive"},
      {"molecule": "Nc1ccc(S(=O)(=O)c2ccc(N)cc2)cc1", "Potency": "inactive"},
      {"molecule": "CC(C)[C@@H]1CC[C@@H](C)C[C@H]1O", "Potency": "inactive"},
      {"molecule": "NC(N)=NC(=O)c1nc(Cl)c(N)nc1N", "Potency": "inactive"},
      {"molecule": "CC(O)CN(CCN(CC(C)O)CC(C)O)CC(C)O", "note": "(stereo not given)", "Potency": "inactive"},
      {"molecule": "OC(Cn1cncn1)(Cn1cncn1)c1ccc(F)cc1F", "Potency": "inactive"},
      {"molecule": "C1N2CN3CN1CN(C2)C3", "Potency": "inactive"},
      {"molecule": "NC(=O)c1cnccn1", "Potency": "inactive"},
      {"molecule": "Nc1ccc(C(=O)O)cc1", "Potency": "inactive"},
      {"molecule": "Cc1ccc(S(=O)(=O)NC(=O)NN2CCCCCC2)cc1", "Potency": "inactive"},
      {"molecule": "CCOc1ccc(NC(=O)CC(C)O)cc1", "note": "(stereo not given)", "Potency": "inactive"},
      {"molecule": "O=C(c1ccccc1)C(O)c1ccccc1", "note": "(stereo not given)", "Potency": "inactive"},
      {"molecule": "CCCCCCCCCCCCCCCC(=O)O", "Potency": "inactive"},
      {"molecule": "O=S(=O)(O)c1ccc2cc(O)ccc2c1", "Potency": "inactive"},
      {"molecule": "O=C(O)C(=O)O", "Potency": "inactive"},
      {"molecule": "Nc1ccc(O)c(C(=O)O)c1", "Potency": "inactive"},
      {"molecule": "NC(N)=O", "Potency": "inactive and 21.7 µM (active)"},
      {"molecule": "Oc1ccc(/C=C/c2cc(O)cc(O)c2)cc1", "Potency": "9.02 µM (active) and 27.6 µM (active) and 30.6 µM (active)"},
      {"molecule": "Cc1cc(=O)n(-c2ccccc2)n1C", "Potency": "inactive"},
      {"molecule": "O=C(O)CS", "Potency": "inactive and 12.3 µM (active)"},
      {"molecule": "Cc1cc(=O)[nH]c(=S)[nH]1", "Potency": "inactive"},
      {"molecule": "CC(=O)Nc1nnc(S(N)(=O)=O)s1", "Potency": "inactive"},
      {"molecule": "CC(C)(Oc1ccc(C2CC2(Cl)Cl)cc1)C(=O)O", "note": "(stereo not given)", "Potency": "inactive"},
      {"molecule": "CC(O)CO", "note": "(stereo not given)", "Potency": "inactive and 61.1 µM (active)"},
      {"molecule": "CC(O)C(=O)O", "note": "(stereo not given)", "Potency": "inactive"}
    ]}
  ]
}
